# From PubChem BioAssay
# Rows were chosen to be rich in hits. Some 17% of all compounds tested hit in one or more screens of this group.
# TGFb SMAD3 inh = TGF-b pathway inhibition. HepG2 CAGA-GFP TGF-b/SMAD3 reporter, GFP fluorescence, 18 h; TGF-beta stimulated, 500 pg/mL final. actives 1.2% (n = 410,000). Potency, µM (doses to about 46.1 µM), without a hit: top-dose activity, negative = inhibition, most hits filed as inhibitors; further: on the % scale 0 is the no-effect control and ±100 the full control effect; nearly all actives have a fitted effect of over 65% in size
#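 HEPG2 CAGA-GFP cells (1000/well, DMEM with 1% FBS) were pre-incubated 2 h at 37 degrees C, given compound by pin tool, then stimulated with TGF-beta at 500 pg/mL final for 18 h before per-cell GFP fluorescence imaging.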
# HepG2 tox = kills HepG2 cells in TGF-b inhibitor counter-screen. HepG2 CAGA-GFP viability, ATP luminescence, 18 h. Potency, µM (top dose mostly 46.1 µM), for inactives: top-dose activity change, negative = cytotoxicity, hits mostly cytotoxic. actives 0.76% (n = 410,000)
#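 HepG2 CAGA-GFP cells (1000/well, DMEM with 1% FBS) received compound, then TGF-beta at 500 pg/mL final, and were incubated 18 hours at 37 degrees C. Viability was read by CellTiter-Glo luminescence. Media-only wells were set as complete cell-killing and DMSO as no toxicity.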
# DT40 TDP1 CPT = DT40-hTDP1 cell growth loss with CPT; Potency, µM (titrated, usually from 46.2 µM), without a hit: at the top dose activity change, negative = growth inhibition, actives largely listed as inhibitors; AID 686979; chicken DT40 Tdp1-/-;hTDP1 cells + 20 nM CPT, ATP luminescence, 48 h; actives 12% (n = 420,000); further: on the % scale 0 is the no-effect control and ±100 the full control effect; nearly all actives have a fitted effect of over 55% in size
#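 Chicken DT40 Tdp1-/- cells complemented with human TDP1, 400 cells/well, exposed to compounds plus 20 nM camptothecin for at least 48 h at 37 C; viability read as ATP content by CellTiter-Glo luminescence.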
# ATXN2 expr inh = inhibitors of ATXN2 expression; Potency, µM (top dose mostly 57 µM), inactives show at the top dose activity change, negative = inhibition, usual class: inhibitors; HEK-293 ATXN2-luciferase reporter, luminescence, 24 h; actives 0.72% (n = 360,000); further: on the % scale 0 is the no-effect control and ±100 the full control effect; nearly all actives have a fitted effect of over 55% in size
#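 qHTS (up to 57 uM final) was run with 24 h compound exposure of reporter cells at 37 °C. Each well was multiplexed: SteadyGlo luminescence measured ATXN2-luciferase expression after a fluorogenic Gly-Phe-AFC viability readout (25 uM final).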
# DT40 TDP1 no CPT = qHTS for Inhibitors of human tyrosyl-DNA phosphodiesterase 1 (TDP1): qHTS in cells in absence of CPT; DT40 Tdp1-/- hTDP1 cells, no CPT, ATP luminescence, 48 h; Potency, µM (highest dose often 46.2 µM), for the others: at the highest dose activity change, negative = growth inhibition, actives largely listed as inhibitors; actives 15% (n = 420,000); further: on the % scale 0 is the no-effect control and ±100 the full control effect; nearly all actives have a fitted effect of over 55% in size
#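 Stably hTDP1-transfected Tdp1-null chicken DT40 cells were treated with library compounds minus camptothecin and grown for at least 48 hr at 37 °C, after which cellular ATP was quantified by luminescence.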
# S2 tox = reduces viability in counter-screen for ATXN expression inhibitors; Potency, µM (series often up to 56.7 µM), actives largely listed as cytotoxic; AID 651635; S2 cells (HEK-293 line with an ATXN2-luciferase reporter) viability, CellTiter-Fluor protease fluorescence, 24 h; actives 0.49% (n = 400,000); further: nearly all actives have a fitted effect of over 40% in size
# The depositor's hits bear a star; i = inactive; ? = inconclusive; / = no result shown. The call rests on the fitted dose curve; in most records, active means well fitted curve in the direction sought with a large enough effect; inconclusive means small, poorly fitted or top-dose-only effect, or another doubt; inactive means no such curve, though single readings can be large; an effect the other way counts as inactive or inconclusive. Potency means the concentration at half of the fitted maximal effect.
SMILES,TGFb SMAD3 inh,HepG2 tox,DT40 TDP1 CPT,ATXN2 expr inh,DT40 TDP1 no CPT,S2 tox
COC1OC(c2ccccc2)=C(c2ccc(C(N)=O)cc2)c2ccc(F)cc21 (centres undefined),/,/,1.3%,-11.6%,?,?
CC1CC(C)CN(C(=O)COC(=O)c2ccc3c(c2)OCCO3)C1 (centres undefined),19.9%,5.1%,-2.9%,12.8%,?,?
Cc1nn(Cc2ccc(Cl)cc2)c(=O)n1N(C)c1ncc(C(F)(F)F)cc1Cl,-0.4%,0.9%,20.6µM*,-3.5%,20.6µM*,i
CCCCNC(=O)c1sc2nc(C)cc(COC)c2c1-n1cccc1,?,-34.0%,16.4µM*,-10.0%,25.9µM*,i
CC(C)(C)c1ccc(/C=N/NC(=O)C2CCCC2)cc1,-17.4%,-23.1%,20.6µM*,86.1%,13µM*,i
Cc1ccc(Nc2nc(N)c([N+](=O)[O-])c(N3CCOCC3)n2)cc1C,1.7%,-9.6%,23.1µM*,2.4%,20.6µM*,i
CCOc1ccccc1N(CC(=O)NCC1CCCO1)C(=O)CCC(=O)Nc1nccs1 (centres undefined),-5.6%,-11.6%,3.1%,0.0%,-2.8%,i
CCOc1ccc(CN2CCN(Cc3cccn3-c3ncccn3)CC2CCO)cc1 (centres undefined),-6.4%,-11.5%,-16.1%,1.8%,?,i
CCOc1ccc(NC(=O)CN(C)C(=O)c2cccc(S(=O)(=O)N3CCN(C)CC3)c2)cc1OCC,-1.3%,2.6%,1.6%,1.4%,12.0%,i
Cn1cnc(S(=O)(=O)N2CCC(C(=O)NCc3ccccc3)CC2)c1,-11.9%,-11.7%,23.0%,/,-14.1%,/
CCOC(=O)c1cc(-c2ccccc2)sc1NC(=O)C(C)(C)C,-2.8%,0.7%,13.7%,-1.6%,-9.3%,i
COc1ccc(C(=O)N/C(=C\c2ccccc2)C(=O)N2CCOCC2)cc1,1.7%,-1.1%,5.2%,-1.8%,4.0%,?
CN(C)CCCn1cc(C2=C(c3c[nH]c4ccccc34)C(=O)NC2=O)c2ccccc21,/,/,-121.7%,/,23.7µM*,/
COc1ccc(C2=CC(=O)OC3(CCCCC3)O2)cc1,7.6%,1.0%,-18.6%,-4.3%,?,i
CCOc1cc(C(N)=O)cc(Br)c1OC,-0.3%,-1.3%,23.1µM*,16.6%,16.4µM*,i
CNC(=S)N(C)[C@H]1c2c(ccc3ccccc23)OC[C@H]1CO,5.9%,-4.8%,?,0.0%,?,i
Cc1ccc(S(=O)(=O)c2ccc(Oc3cccc(C)c3)cc2)cc1,-2.6%,-19.7%,?,-9.6%,20.6µM*,?
COC(=O)N1CCC[C@@]2(CCN(Cc3nccs3)C2)C1,/,/,13.0%,/,1.6%,/
CN(Cc1cnn(-c2ccc(F)cc2)c1)C(=O)[C@H]1O[C@@H](n2ccc(N)nc2=O)[C@H](O)[C@@H]1O,?,-9.1%,-14.5%,-8.6%,-2.3%,i
CCc1ccc(S(=O)(=O)c2nnn3c2nc(Nc2cccc(C)c2C)c2sccc23)cc1,43.4%,0.0%,23.1µM*,/,20.6µM*,/
Cc1cc(C)c(NC(=O)Cn2c(=O)n(CCc3ccccc3)c(=O)c3ccccc32)c(C)c1,-0.9%,0.8%,14.6µM*,2.5%,20.6µM*,i
O=C(COc1ccccc1F)Nc1ccccc1OCc1cc(=O)n2ccccc2n1,3.9%,4.3%,12.9%,/,-16.2%,/
CCOCC(=O)Nc1c(C(=O)N2CCN(c3ncccn3)CC2)oc2ccccc12,-5.5%,-28.2%,?,-5.0%,11.6µM*,i
O=C(NC1CCN(Cc2ccccc2)CC1)c1ccc2c(c1)[nH]c(=O)n2Cc1ccc(F)cc1,?,-2.0%,?,-26.6%,?,i
O=S(=O)(NN=C1CCCCCC1)c1ccccc1,8.3%,-2.2%,-7.2%,2.1%,16.5%,i
